Gal4-VP16 FLuc: VP16 counterscreen qHTS for inhibitors of ROR gamma transcriptional activity; AID 2546, 2010; 310,000 compounds, 3.5% hits; Potency, µM (series often up to 53.6 µM), without a hit: at the highest dose activity, negative = inhibition, actives largely listed as inhibitors; Drosophila S2 Gal4-VP16 UAS-luciferase, luminescence, 20 h;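 further: Gal4-VP16 expression switched on by copper sulfate through the metallothionein promoter; potency means the concentration at half of the fitted maximal effect; on the % scale 0 is the no-effect control and ±100 the full control effect; nearly all actives have a fitted effect of over 50% in size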
CtBP-E1A blk: qHTS Assay for Inhibitors of the CtBP/E1A Interaction; 340,000 compounds, 0.49% hits; activity change, % (concentration not given with the values); AlphaScreen GST-E1A/His-CtBP binding, 1536-well; active compounds read low; in the data active means activity change below about -65%; inconclusive means mostly about -30% to -63%; further: on the % scale 0 is the no-effect control and ±100 the full control effect
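Protein mix (5X: 125 nM each GST-E1A, His-CtBP) was incubated with pinned compound 2 h at 37 deg C in dark, in 50 mM Tris pH 8.0 buffer with 300 mM NaCl. Glutathione donor and nickel acceptor beads followed; AlphaScreen signal read after 1 h.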
CBFb RUNX1 block: qHTS Assay for Compounds Blocking the Interaction Between CBF-beta and RUNX1 for the Treatment of Acute Myeloid Leukemia; Runt-related transcription factor 1 (Homo sapiens) + Core-binding factor subunit beta …; 230,000 tested, under 10 active; AlphaScreen CBFb-His/RUNX1-biotin binding, biochemical; Potency, µM (titrated, usually from 59.8 µM), for the others: top-dose activity, negative = inhibition, actives largely listed as inhibitors; further: % of control where 0% means no effect
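CBFb-His/RUNX1-biotin, 30 nM each, preincubated 20 min RT; compound 15 min RT; Ni + streptavidin beads 50 ng each, 90 min RT; AlphaScreen read.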
MBNL1-CUG inh: qHTS Assay for Inhibitors of MBNL1-poly(CUG) RNA binding. Muscleblind-like protein 1 (Homo sapiens), Q9NR56. TR-FRET MBNL1-His/biotin-(CUG)12 binding, 665/545 ratio. Potency, µM (series often up to 57.5 µM), for the others: top-dose activity change, negative = inhibition, usual class: inhibitors. 280,000 compounds, 0.036% hits; active means well fitted inhibition curve with a large enough effect in the signal ratio, with a control signal flat, not every such curve was filed as active; inconclusive means small, poorly fitted or top-dose-only effect, or effect the other way, or a change in a side signal; inactive means no such curve, though single readings can be large or run the other way; the % refers to the signal ratio; further: potency means the concentration at half of the fitted maximal effect; on the % scale 0 is the no-effect control and ±100 the full control effect
Target sequence (Q9NR56 whole entry, looked up): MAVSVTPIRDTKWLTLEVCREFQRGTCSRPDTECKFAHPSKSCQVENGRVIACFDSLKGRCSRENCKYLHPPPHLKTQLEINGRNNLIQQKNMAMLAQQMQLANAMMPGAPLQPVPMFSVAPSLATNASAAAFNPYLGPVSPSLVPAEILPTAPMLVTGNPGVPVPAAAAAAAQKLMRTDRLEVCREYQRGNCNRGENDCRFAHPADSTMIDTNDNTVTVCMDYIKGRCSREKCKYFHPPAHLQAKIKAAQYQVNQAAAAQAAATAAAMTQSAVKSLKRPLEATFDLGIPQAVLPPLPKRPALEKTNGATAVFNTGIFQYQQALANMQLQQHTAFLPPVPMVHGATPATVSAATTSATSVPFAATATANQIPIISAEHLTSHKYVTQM
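TR-FRET between His-tagged MBNL1 and biotin-(CUG)12 RNA, detected with Tb anti-His antibody (0.055 ng/ul) and streptavidin-XL665 (5 nM), 60 min at room temperature. Compounds titrated 92 nM to 58 uM; 665/545 nm ratio normalized to buffer and complex controls.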
RORgamma inh: qHTS for inhibitors of ROR gamma transcriptional activity. Nuclear receptor ROR-gamma (Mus musculus), P51450. Drosophila S2 Gal4-RORgamma UAS-luciferase reporter, 20 h. Potency, µM (top dose mostly 53.6 µM), without a hit: at the highest dose activity change, negative = inhibition, usual class: inhibitors. 310,000 compounds, 5.4% hits; further: potency means the concentration at half of the fitted maximal effect; on the % scale 0 is the no-effect control and ±100 the full control effect; nearly all actives have a fitted effect of over 60% in size
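Drosophila S2 cells stably expressing Gal4-DBD/mouse RORγ fusion under metallothionein promoter plus UAS-luciferase; compound 1 h, then 700 uM CuSO4 induction for 20 h at ambient temperature; inhibition read as reduced luminescence.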
Six1-Eya2 inh: qHTS Assay for Inhibitors of the Six1/Eya2 Interaction | AlphaScreen GST-Six1/His-Eya2 binding, biochemical; active compounds read low | activity change, % (test concentration not listed) | 360,000 compounds, 0.56% hits; in the data active means activity change below about -65%; inconclusive means mostly about -30% to -63%; further: on the % scale 0 is the no-effect control and ±100 the full control effect
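Six1/Eya2 binding was read as AlphaScreen signal after compounds were pinned into GST-Six1 plus His-tagged Eya2 (5X stock 250/500 nM) in pH 8.0 Tris/NaCl/TCEP buffer, beads added, then incubated 1 h, 37 C, dark.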
An asterisk follows results filed as active; ? = inconclusive; . = no result given. The list is not random: actives were taken first. Their share in the collection is about 5.5%. Unless noted, the call rests on the fitted dose curve; in most records, active means well fitted curve in the direction sought with a large enough effect; inconclusive means small, poorly fitted or top-dose-only effect, or another doubt; inactive means no such curve, though single readings can be large; an effect the other way counts as inactive or inconclusive.

SMILES	Gal4-VP16 FLuc	CtBP-E1A blk	CBFb RUNX1 block	MBNL1-CUG inh	RORgamma inh	Six1-Eya2 inh
O=C(/C=C/c1ccc(F)cc1)c1ccccc1Br	?	5	0%	-8%	?	3
NCCCC[C@H](NC(=O)CNC(=O)[C@@H]1CCCN1C(=O)[C@H](Cc1ccc(O)cc1)NC(=O)CN)C(=O)N[C@@H](Cc1ccccc1)C(=O)O	-3%	.	7%	.	7%	.
COc1ccc2nc(NC(=O)CSc3nnc(N)s3)sc2c1	1%	-6	-7%	-10%	13%	3
CN(CC(=O)Nc1c(Cl)cccc1Cl)CC(=O)N1CCc2ccccc21	.	0	.	.	.	0
O=C(NC(=S)NCc1ccccc1)c1cccnc1	?	3	3%	.	11µM*	10
Cc1cccc(NC2=C(Cl)C(=O)OC2OC(=O)c2ccco2)c1 (configuration not stated)	?	-4	2%	1%	11µM*	-7
CN(C)c1ccc(/C=N/n2c(C3CCCCC3)n[nH]c2=S)cc1	6.3µM*	-11	.	16%	2.5µM*	-14
Cn1c(=O)c2c(nc(NCc3ccco3)n2Cc2ccccc2Cl)n(C)c1=O	4.5µM*	12	4%	-1%	-35%	-22
CC(NC(=S)Nc1ccc(Cl)cc1)C(c1ccccc1)N1CCOCC1 (configuration not stated)	6.3µM*	7	-11%	-12%	6.3µM*	-7
CC1CCc2c(sc3nc(C(C)(C)C)nc(N4CCN(C(=O)CCl)CC4)c23)C1 (configuration not stated)	13µM*	-17	.	-4%	13µM*	-7
Cc1ccc(S(=O)(=O)N(C)c2ccc(OC(=O)CN3C(=O)NC(C)(c4ccccc4)C3=O)cc2)cc1C (configuration not stated)	.	21	.	.	.	9
CCOc1cccc(/C=N/NC(=S)Nc2ccccc2[N+](=O)[O-])c1O	11µM*	.	?	12%	5µM*	?
Cn1c(-c2ccc(C(C)(C)C)cc2)n[nH]c1=S	5.6µM*	-1	10%	4%	3.2µM*	0
CC(C)(C)OC(=O)NCc1ccc(CNC(=O)c2nc[nH]c2C(=O)NCc2ccccc2)cc1	.	-14	.	.	.	-3
Cc1cc(C)n(-c2ccc([N+](=O)[O-])cc2-c2nn[nH]n2)n1	2%	17	17%	?	0%	2
CC1CCCCN1C(=O)C(=O)c1cn(CC(=O)N2CCCCCC2)c2ccccc12 (configuration not stated)	4%	4	.	-1%	9%	-1
C/C(=N/O)c1c(O)c(C)c(-c2ccccc2)n(-c2ccccc2)c1=O	5.6µM*	21	6%	-5%	5.6µM*	6
O=C(NC(=S)NNC(=O)c1ccccc1O)c1cccs1	-4%	-95*	.	1%	-22%	-82*
CCCOc1ccc(-c2c(C(=O)N/N=C/c3ccc(C)o3)nnn2-c2nonc2N)cc1	5.6µM*	.	.	2%	3.5µM*	-4
Cc1nc(SCC(=O)Nc2cccc(Cl)c2)n[nH]1	4%	0	1%	3%	0%	-3
Cc1ccc(C(=O)NNC(=S)NC(=O)c2ccccc2)cc1	.	-24	.	.	.	-13
CC(C)C(C(=O)NCC1CCCO1)N(Cc1ccccc1)C(=O)CNS(=O)(=O)c1ccccc1 (configuration not stated)	-9%	3	.	3%	-24%	-1

Source: PubChem (National Center for Advancing Translational Sciences (NCATS))
